Bioassay records: PubChem, National Center for Advancing Translational Sciences (NCATS)
HepG2 tox: counter-screen for TGF-b inhibitors: cytotoxicity in HepG2 cells. 410,000 tested, 0.76% active. HepG2 CAGA-GFP viability, ATP luminescence, 18 h. Potency, µM (series often up to 46.1 µM), for the others: top-dose activity change, negative = cytotoxicity, usual class: cytotoxic
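CellTiter-Glo luminescence gave cytotoxicity after 18 hours at 37 degrees C. The cells were HepG2 CAGA-GFP in 1% FBS DMEM, stimulated with 500 pg/mL TGF-beta after compound addition. %Activity was normalised to no-cell wells (complete cell-killing) and DMSO (no toxicity), and curves were fitted and classified.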
TGFb SMAD3 inh: inhibitors of TGF-b signaling. 410,000 tested, 1.2% active. HepG2 CAGA-GFP TGF-b/SMAD3 reporter, GFP fluorescence, 18 h; TGF-beta stimulated, 500 pg/mL final. Potency, µM (top dose mostly 46.1 µM), for the others: top-dose activity, negative = inhibition, hits mostly inhibitors; also: % is scaled to controls: 0 for no effect and ±100 for the full control effect; nearly all actives have a fitted effect of over 65% in size
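Using HEPG2 CAGA-GFP reporter cells at 1000 cells/well, we pinned test compounds, stimulated with recombinant TGF-beta (500 pg/mL final) and measured total well GFP after 18 h.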
VP16 counter: Gal4-VP16 reporter inhibition counter-screen | Drosophila S2 Gal4-VP16 UAS-luciferase, luminescence, 20 h | Potency, µM (highest dose often 53.6 µM), for the others: top-dose activity, negative = inhibition, most hits filed as inhibitors | 310,000 tested, 3.5% active;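 also: Gal4-VP16 expression switched on by copper sulfate through the metallothionein promoter; % is scaled to controls: 0 for no effect and ±100 for the full control effect; nearly all actives have a fitted effect of over 50% in size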
S2 tox: viability counter-screen for ATXN expression inhibitors. AID 651635. 400,000 tested, 0.49% active. S2 cells (HEK-293 line with an ATXN2-luciferase reporter) viability, CellTiter-Fluor protease fluorescence, 24 h. Potency, µM (highest dose often 56.7 µM), usual class: cytotoxic; also: nearly all actives have a fitted effect of over 40% in size
ATXN2 expr inh: inhibitors of ATXN2 expression; Potency, µM (highest dose often 57 µM), for inactives: at the highest dose activity change, negative = inhibition, actives largely listed as inhibitors; HEK-293 ATXN2-luciferase reporter, luminescence, 24 h; 360,000 tested, 0.72% active; also: % is scaled to controls: 0 for no effect and ±100 for the full control effect; nearly all actives have a fitted effect of over 55% in size
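qHTS (up to 57 uM final) was run with 24 h compound exposure of reporter cells at 37 °C. Each well was multiplexed: SteadyGlo luminescence measured ATXN2-luciferase expression after a fluorogenic Gly-Phe-AFC viability readout (25 uM final).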
RORg inh: blocks mouse ROR gamma transcriptional activity; P51450; Drosophila S2 Gal4-RORgamma UAS-luciferase reporter, 20 h; Potency, µM (top dose mostly 53.6 µM), for inactives: top-dose activity change, negative = inhibition, hits mostly inhibitors; 310,000 tested, 5.4% active; AID 2551; also: % is scaled to controls: 0 for no effect and ±100 for the full control effect; nearly all actives have a fitted effect of over 60% in size
Target sequence (P51450 whole entry, looked up, the tested form may be a part): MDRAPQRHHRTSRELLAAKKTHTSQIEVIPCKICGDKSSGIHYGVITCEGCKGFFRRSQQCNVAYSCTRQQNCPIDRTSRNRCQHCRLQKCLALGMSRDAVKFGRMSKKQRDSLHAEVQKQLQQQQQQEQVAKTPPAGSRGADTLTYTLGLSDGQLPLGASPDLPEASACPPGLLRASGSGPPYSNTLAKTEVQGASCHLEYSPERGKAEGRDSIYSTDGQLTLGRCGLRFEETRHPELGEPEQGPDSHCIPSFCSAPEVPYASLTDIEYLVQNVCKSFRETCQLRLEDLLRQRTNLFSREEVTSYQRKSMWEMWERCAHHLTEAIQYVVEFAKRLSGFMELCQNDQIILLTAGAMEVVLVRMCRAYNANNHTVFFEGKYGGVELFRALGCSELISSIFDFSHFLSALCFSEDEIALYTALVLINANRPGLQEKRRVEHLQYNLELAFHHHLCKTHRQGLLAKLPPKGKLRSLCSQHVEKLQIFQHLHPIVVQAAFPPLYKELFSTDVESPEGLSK
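A Gal4/UAS one-hybrid system in insect cells: metallothionein-promoter Gal4–ROR gamma fusion plus Photinus luciferase reporter. Copper sulfate 700 uM final, 20 hr ambient incubation, luminescent detection after 10 min with reagent.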
Numbers without * were called inactive; i = inactive; ? = inconclusive; / = no result shown; [ ] = dose if it differs, or a comment. A selection: hits, their analogues and other compounds. The true share with any hit is near 6.1%. Calls follow the shape of the dose curve; as a rule, active = well fitted curve in the direction sought with a large enough effect; inconclusive = small, poorly fitted or top-dose-only effect, or another doubt; inactive = no such curve, though single readings can be large; an effect the other way counts as inactive or inconclusive. Potency is read from the fitted curve at half-maximal effect.

SMILES	HepG2 tox	TGFb SMAD3 inh	VP16 counter	S2 tox	ATXN2 expr inh	RORg inh
Cc1ccnc2ccc(Br)cc12	4%	-1%	/	/	/	/
Cc1ccc(NC(=O)/C=C\C(=O)N(c2ccc(C(C)C)cc2)C(C(=O)NCc2ccco2)c2ccc(F)cc2)cc1 (stereo not given)	-41%	6.3µM*	/	/	/	/
CC(C)CN1C(=O)c2ccccc2C1(O)Cc1ccccc1 (stereo not given)	-5%	-13%	20µM*	i	-2%	?
Cc1ccc(CSc2nnc(SCC(=O)N/N=C/c3ccc(C(=O)O)cc3)s2)cc1	5%	-14%	?	i	?	5.6µM*
CN(C)c1ccc(C(CNS(=O)(=O)c2ccc(Br)cc2)N2CCCC2)cc1 (stereo not given)	1%	-31%	/	/	/	/
O=C(O)/C=C/C(=O)NNC(=O)c1ccccc1Br	1%	9%	-16%	i	-15%	11µM*
CCOC(=O)CC(NC(=O)CCc1c(C)nc2c(-c3ccccc3)c(C)nn2c1C)c1ccc(C)cc1 (stereo not given)	1%	10µM*	/	i	?	/
CCOC(=O)N/N=C/c1cn(Cc2ccc(F)cc2)c2ccccc12	-53%	2.2µM*	-4%	i	/	-8%
NC(=O)Cc1nc(-c2ccc(F)cc2)cs1	40%	28%	2%	i	/	-31%
CCCCC[C@@H](C)N1C[C@H](COCc2ccccc2)Oc2cc(N3CC[C@@H](N(C)C)C3)ccc2S1(=O)=O	/	/	/	25µM*	?	/
O=C(Nc1nccs1)c1sc2cc(Cl)ccc2c1Cl	-61%	?	2.8µM*	?	-21%	0.5µM*
Cc1cccc(C)c1OCCCn1c(CCNC(=O)C2CCCCC2)nc2ccccc21	-94%	11µM*	/	/	/	/
COc1cc(Cl)c(C)cc1NC(=O)NC1COc2ccccc2C1 (stereo not given)	-13%	-26%	/	/	/	/
COc1ccc(-n2nc3ccc(NC(=O)c4ccc(C#N)cc4F)cc3n2)cc1Cl	20%	7%	/	i	6%	/
Cc1[nH]nc(-c2ccc(OCc3cnn(-c4ccccc4)c3)cc2O)c1Oc1ccccc1F	-57%	?	10µM*	i	-14%	6.3µM*
Nn1cnnc1N/N=C/c1ccc(Cl)c([N+](=O)[O-])c1	11µM*	?	?	i	-18%	?
COc1cc(CNCCc2c[nH]c3ccccc23)ccc1OCc1ccc(F)cc1	-115%	?	1%	/	?	-33%
COc1ccc(N2CCC(CNC(=O)Nc3ccc(C)c(C)c3)C2)cc1 (stereo not given)	-22%	-9%	-1%	i	-4%	20%
Cc1c(CCOC(=O)c2cc([N+](=O)[O-])cc([N+](=O)[O-])c2)sc[n+]1CC(=O)c1ccc(Br)cc1	-71%	?	0%	i	-13%[11.3 µM]	4µM*
C/C(=N/NC(=O)c1ccccn1)c1ccncc1	1%	20%	-12%	i	9%	-24%
CC(C)(C)c1cc[n+](C2=C([O-])c3ccccc3C(=O)/C2=N\S(=O)(=O)c2ccccc2)cc1	i	14µM*	6.3µM*	?	?	5.6µM*
COc1cccc(/C=N/NC(=O)c2c(-c3ccccc3)noc2C)c1OC	-27%	?	/	i	1%	/
O=C1/C(=C/Nc2ccc3c(c2)OCO3)CCc2ccccc21	-68%	?	11µM*	i	6%	-71%
COc1ccc(C(=O)NC(=S)NCCO)cc1Br	3%	20%	1.1µM*	i	28%	0.79µM*
Cn1c(-c2ccccc2)cnc1SCC(=O)N1CCCCC1	-31%	?	8.9µM*	i	?	5µM*
SMILES	HepG2 tox	TGFb SMAD3 inh	VP16 counter	S2 tox	ATXN2 expr inh	RORg inh
COc1cccc(NC(=O)Cn2c(=O)n(Cc3nc(-c4ccccc4)no3)c(=O)c3ccccc32)c1	-7%	?	/	/	/	/
CC(C)CCC1=NN(C(=O)c2ccco2)C(O)(C(F)(F)F)C1 (stereo not given)	-6%	-10%	0%	i	-1%	23%
CCc1c(C)c(C#N)c2nc3ccccc3n2c1Cl	/	/	7%	/	/	2.8µM*
Cc1cc(N/N=C/c2ccccc2O)c2ccccc2n1	-39%	?	-25%	?	16µM*	-14%
Oc1c(C(c2ccc(Cl)cc2Cl)N2CCN(Cc3ccccc3)CC2)sc2nc(-c3ccco3)nn12 (stereo not given)	16µM*	?	/	?	-9%	/
S=C(Nc1ccc(Br)cc1)Nc1ccc2c(c1)OCCO2	-25%	-29%	?	i	0%	18µM*
COc1cccc(N2C(=O)CSC23C(=O)N(Cc2ccccc2)c2ccccc23)c1 (stereo not given)	-9%	8%	/	i	-19%	/
Cn1c(CCc2nc3ccccc3[nH]2)nnc1SCC#N	3%	14%	?	i	?	14µM*
O=C(Nc1nc2n(n1)C(c1ccc(F)cc1)CC(c1ccccc1)N2)c1ccco1 (stereo not given)	-35%	0%	7.1µM*	i	-28%	3.2µM*
Nc1nc2[nH]c(=S)[nH]c2c(=O)[nH]1	15%	8%	/	/	/	/
COc1ccc(C(=O)NCCn2cc(SCc3cc(C)ccc3C)c3ccccc32)cc1	-22%	?	/	?	?	/
CCC(C)C1NC(=S)N(Cc2ccccc2)C1=O (stereo not given)	-10%	-7%	?	i	0%	10µM*
CN(C)C(=O)c1ccc(-c2cncnc2-n2ccnc2)cc1	/	/	-1%	/	/	-1%
CC(NCCCOc1cccc2ccccc12)c1ccccc1 (stereo not given)	20µM*	?	-19%	?	/	-17%[1.91 µM]
O=C(NCCc1csc(-c2ccc(F)cc2)n1)c1cccs1	-47%	-20%	/	?	?	/
CCOC(=O)N1CCN(c2ccnc3cc(Cl)ccc23)CC1	-22%	-20%	-11%	i	?	-13%
COCCn1c(C)cc(O)c(C(c2ccccc2F)N2CCN(c3ccccc3)CC2)c1=O (stereo not given)	13%	-1%	/	/	/	/
C[C@@H]1CN([C@H](C)CO)C(=O)c2cc(NS(=O)(=O)c3ccc(F)cc3)ccc2O[C@@H]1CN(C)Cc1ccc(Cl)c(Cl)c1	-100%	11µM*	/	?	?	/
CCOC(=O)c1c(NC(=O)c2cc(-c3ccc(OC)cc3)on2)sc(C)c1C	12%	0%	/	i	9%	/
O=C(Nc1ccc2c(c1)CCCN2C(=O)c1cccs1)c1cccc(F)c1	-33%	-16%	8%	?	?	37%
C=C1C(=O)O[C@H]2C[C@]3(C)C([C@@H](OC(=O)/C(C)=C/C)[C@H]12)[C@](C)(O)CC[C@H]3O (stereo not given in full)	-71%	?	?	?	/	11µM*
O=C(Nc1nccs1)c1ccccc1[N+](=O)[O-]	-7%	-6%	5%	i	-10%	-5%
